A number with no mark means an inactive call. Active and inactive are the calls of the source.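 Rule for the calls: active = compounds whose dose series gives a full or clear partial fitted curve of increased nuclear translocation; inconclusive = weak partial curve or effect only at the top dose; inactive = no dose-dependent translocation response.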
Target: Glucocorticoid receptor (Homo sapiens) (UniProt P04150)
Assay: GR-GFP Redistribution (AID 450)
Settings: U2OS GR-GFP nuclear translocation, laser cytometry, 2 h
Source text: NIH Molecular Libraries Screening Centers Network [MLSCN]
NIH Chemical Genomics Center [NCGC]
The glucocorticoid receptor (GR) Redistribution assay (BioImage) enables the visualization of GR cytoplasmic to nuclear translocation by the use of a GR-GFP fusion. GR is normally cytosolic, however ligands such as dexamethasone, cause nuclear translocation where the protein binds to response elements and interacts with various co-factors to modulate transcription. Because both functional agonists and antagonists can induce nuclear translocation, this assay can detect ligands regardless of their effects on gene expression. GR-GFP expressing U20S cells were used here. Dexamethasone was the positive control for translocation and data normalization. Detection of nuclear translocation was performed in 1536-well plates using the Acumen laser scanning plate cytometer (TTP LabTech). Validation of this assay and a detailed protocol have been described.
NCGC Assay Protocol Summary:
GR-GFP U2OS cells were maintained in DMEM with Glutamax and high glucose, 1% v/v penicillin-streptomycin, and 0.5 mg/mL Geneticin. For cell culture, 10% […] fetal bovine serum (FBS) was used (Invitrogen #26140-079). For cell plating 10% dextran, charcoal-stripped FBS (Hyclone SH30068.03) was used. U2OS cells were trypsin treated, suspended in medium, and passed through a 40 um basket filter. The cells were seeded at 600 cells/5 uL/well into clear-bottom black sided 1536-well plates and incubated for approximately 20 hrs, 37degC, 5%, CO2 in a tissue culture incubator. Twenty-three nL of compound was delivered by pin tool and the plates were incubated as above for 2 hrs. The compounds were tested as a 7-point titration ranging from 46 uM to 0.6 nM. The cells were fixed using the Kalypsys Washer/Dispenser station. The fixing protocol involved aspiration of the cell media, addition of 6 uL/well of PBS, aspiration of PBS, addition of 5uL/well of 100% methanol, aspiration of methanol, and addition of 3 uL/well PBS with 1.5 uM propidium iodide (PI). The plates were read by the Acumen Explorer using a 1 x 8 um scan of the whole well area. PI fluorescence triggered the collection of PI and GFP signals. A nuclei population was defined by a 10 to 100 um width and depth filter that eliminated small and large fluorescent particles. Two subpopulations of nuclei were then defined by peak intensity of GFP fluorescence to obtain translocated and untranslocated objects. The number of translocated objects was used for data normalization.
Keywords: NIH Roadmap, MLSCN, MLI, MLSMR, sOGT, qHTS, NCGC
Potency is the fitted concentration of half-maximal effect.

Sequence of Glucocorticoid receptor (Homo sapiens) (P04150 whole entry, looked up): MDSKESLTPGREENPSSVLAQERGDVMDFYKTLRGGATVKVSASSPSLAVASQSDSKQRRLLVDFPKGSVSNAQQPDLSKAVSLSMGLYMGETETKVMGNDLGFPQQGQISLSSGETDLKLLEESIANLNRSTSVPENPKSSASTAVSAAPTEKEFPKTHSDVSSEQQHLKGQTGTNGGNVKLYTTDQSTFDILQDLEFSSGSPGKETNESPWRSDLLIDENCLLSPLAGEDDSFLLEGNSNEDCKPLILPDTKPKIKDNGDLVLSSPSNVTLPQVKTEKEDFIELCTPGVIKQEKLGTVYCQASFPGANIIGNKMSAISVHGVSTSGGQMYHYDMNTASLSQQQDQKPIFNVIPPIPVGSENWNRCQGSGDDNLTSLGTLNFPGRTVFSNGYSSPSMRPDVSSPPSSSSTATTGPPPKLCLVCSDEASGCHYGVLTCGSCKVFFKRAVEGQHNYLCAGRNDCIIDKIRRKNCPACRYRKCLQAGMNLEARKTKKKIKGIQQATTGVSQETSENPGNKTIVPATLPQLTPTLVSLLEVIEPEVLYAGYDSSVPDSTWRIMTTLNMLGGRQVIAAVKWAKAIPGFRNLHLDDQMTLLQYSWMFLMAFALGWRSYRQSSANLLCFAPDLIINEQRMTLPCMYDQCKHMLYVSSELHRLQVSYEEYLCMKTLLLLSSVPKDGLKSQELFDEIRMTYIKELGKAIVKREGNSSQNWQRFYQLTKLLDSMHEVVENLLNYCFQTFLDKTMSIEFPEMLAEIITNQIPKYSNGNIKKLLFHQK

| Structure (SMILES) | Potency |
| --- | --- |
| CN1CCN(c2ncc3nc(-c4ccc(Cl)cc4)c(=O)n(C)c3n2)CC1 | > 9.22 µM |
| COc1cccc(Nc2ncc3nc(CCc4ccccc4)c(=O)n(Cc4cccs4)c3n2)c1 | > 9.22 µM |
| COc1ncc2ncc(=O)n(Cc3ccc(F)cc3)c2n1 | > 9.22 µM |
| CC(=O)NCCNc1ccnc(-c2ccccc2C)n1 | > 46 µM |
| COc1cccc(-c2ccc3ncnc(N4CCOCC4)c3c2)c1 | > 46 µM |
| COc1ccccc1-c1ccc2ncnc(NCCN3CCOCC3)c2c1 | > 46 µM |
| CN(C)C(=O)c1ccc(-c2nccc(NCc3cccnc3)n2)cc1 | > 46 µM |
| Cc1ccccc1-c1nccc(-n2ccnc2)n1 | > 46 µM |
| CN(Cc1ccco1)c1ncncc1-c1ccc2c(c1)OCO2 | > 46 µM |
| COc1ncc2nc(-c3cn(C)c4ccccc34)c(=O)n(CCC#N)c2n1 | > 9.22 µM |
| COCCNc1nc(-c2ccoc2)nc2ccccc12 | > 46 µM |
| c1cncc(-c2nc(-n3ccnc3)c3ccccc3n2)c1 | > 46 µM |
| COc1cccc(Cn2c(=O)c(-c3cccs3)nc3cnc(Nc4cccc(OC)c4)nc32)c1 | > 9.22 µM |
| COc1cccc(Nc2ncc3nc(-c4ccc(Cl)cc4)c(=O)n(C[C@H]4CCCO4)c3n2)c1 | > 9.22 µM |
| Cc1cnc(CNc2nc(-c3ccc(N(C)C)cc3)nc3ccccc23)cn1 | > 46 µM |
| COCCn1c(=O)c(-c2ccc(Cl)cc2)nc2cnc(Oc3ccccc3)nc21 | > 9.22 µM |
| c1ccc(Nc2ncnc3ccc(-c4ccoc4)cc23)cc1 | > 46 µM |
| CN(C)c1nc(-c2ccccc2C(F)(F)F)nc2ccccc12 | > 46 µM |
| c1ccc(CNc2ncncc2-c2cccnc2)cc1 | > 46 µM |
| COc1ccc(-c2nc3cnc(N(C)C)nc3n(CCC#N)c2=O)cc1 | > 9.22 µM |

| Structure (SMILES) | Potency |
| --- | --- |
| COc1ccccc1-c1cncnc1NCc1ccccc1 | > 46 µM |
| COc1ccccc1CNc1ccnc(-c2ccccc2OC)n1 | > 46 µM |
| COc1ncc2nc(CCc3ccccc3)c(=O)n(CCC#N)c2n1 | > 9.22 µM |
| c1cncc(CNc2ccnc(-c3cccnc3)n2)c1 | > 46 µM |
| Cc1ccccc1-c1cncnc1NCc1cccnc1 | > 46 µM |
| CN1CCN(c2ncc3ncc(=O)n(-c4ccccc4)c3n2)CC1 | > 9.22 µM |
| COCCn1c(=O)c(-c2cccs2)nc2cnc(Oc3cccc(Cl)c3)nc21 | > 9.22 µM |
| CN(C)Cc1ccccc1-c1cc(NCc2ccccc2)ncn1 | > 46 µM |
| COCCn1c(=O)c(-c2cccc(Cl)c2)nc2cncnc21 | > 9.22 µM |
| COc1cccc(-c2nc(Nc3ccncc3)c3ccccc3n2)c1 | > 46 µM |
| O=c1c(-c2cc(F)cc(F)c2)nc2cnc(N3CCOCC3)nc2n1Cc1ccc(F)cc1 | > 9.22 µM |
| CN(C)C(=O)c1ccc(-c2ccc3ncnc(NCc4cccs4)c3c2)cc1 | > 46 µM |
| O=c1cnc2cnc(Oc3ccccc3)nc2n1C[C@H]1CCCO1 | > 9.22 µM |
| COc1ccc(Oc2ncc3nc(-c4cn(C)c5ccccc45)c(=O)n(C)c3n2)cc1 | > 9.22 µM |
| CN(C)Cc1ccccc1-c1cncnc1NCc1ccccc1 | > 46 µM |
| C[C@@]12CCC(=O)C=C1CC[C@H]1[C@H]3CC[C@](O)(C(=O)CO)[C@]3(C)CC(=O)[C@@H]12 | 0.431 µM (active) |
| O=c1c(-c2ccc(Cl)cc2)nc2cnc(N3CCOCC3)nc2n1CCc1ccccc1 | > 9.22 µM |
| CS(=O)(=O)Nc1cccc(-c2ccc3ncnc(Nc4ccc(F)cc4)c3c2)c1 | > 46 µM |
| COCCn1c(=O)c(-c2cccs2)nc2cnc(Nc3ccccc3)nc21 | > 9.22 µM |
| COc1ccc(CNc2ncncc2-c2cccc(NS(C)(=O)=O)c2)c(OC)c1 | > 46 µM |

Source: PubChem BioAssay (NCATS)
